HP1b binding inh: HTS for Inhibitors of HP1-beta Chromodomain Interactions with Methylated Histone Tails | AID 540317, 2011 | Potency, µM (series often up to 114 µM), inactives show at the top dose activity change, negative = inhibition, most hits filed as inhibitors | 390,000 compounds, 0.56% hits | AlphaScreen HP1-beta / biotin-H3K9me3 peptide binding; also: potency is read from the fitted curve at half-maximal effect; nearly all actives have a fitted effect of over 70% in size
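AlphaScreen: HP1-beta (50 nM) preformed 30 min with biotin-H3(1-18)K9me3 peptide (50 nM) in PBS pH 7.4, 0.01% Tween-20. Compound added for 30 min at RT, then streptavidin donor/nickel chelate acceptor beads (10 ug/mL) for 30 min.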
G9a inh: qHTS Assay for Inhibitors of Histone Lysine Methyltransferase G9a. Histone-lysine N-methyltransferase EHMT2 (Homo sapiens), Q96KQ7. 350,000 compounds, 8.8% hits. Potency, µM (doses to about 102 µM), for inactives: top-dose activity, negative = inhibition, actives largely listed as inhibitors. G9a H3K9 monomethylation, AlphaScreen, 2 h. AID 504332, 2011; also: potency is read from the fitted curve at half-maximal effect; % is scaled to controls: 0 for no effect and ±100 for the full control effect; nearly all actives have a fitted effect of over 75% in size
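Step 1: enzyme (final 20 nM) with compound, 15 min RT. Step 2: substrate peptide 500 nM and SAM 20 uM, 2 h RT. Step 3: anti-H3K9me1 antibody and AlphaScreen beads, 10 min, then plate read.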
BAZ2B inh: qHTS Assay for Inhibitors of BAZ2B; AlphaScreen BAZ2B-H3K14Ac peptide displacement; Bromodomain adjacent to zinc finger domain protein 2B (Homo sapiens), Q9UIF8; 360,000 compounds, 4.4% hits; Potency, µM (top dose mostly 114 µM), without a hit: at the top dose activity change, negative = inhibition, hits mostly inhibitors; also: potency is read from the fitted curve at half-maximal effect; % is scaled to controls: 0 for no effect and ±100 for the full control effect; nearly all actives have a fitted effect of over 60% in size
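Inhibition is scored as reduced AlphaScreen emission. The BAZ2B/b-H3(5-23)K14Ac complex (50 nM each) in PBS pH 7.4, 0.01% Tween-20 meets compound (up to 110 uM) for 30 min at RT before bead addition.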
JMJD2A Tudor: qHTS Assay for Inhibitors of JMJD2A-Tudor Domain. Lysine-specific demethylase 4A (Homo sapiens), O75164. AlphaScreen JMJD2A-Tudor / H3K4me3 peptide binding. Potency, µM (series often up to 114 µM), without a hit: top-dose activity change, negative = inhibition, usual class: inhibitors. 390,000 compounds, 4.4% hits. AID 504339, 2011; also: potency is read from the fitted curve at half-maximal effect; % is scaled to controls: 0 for no effect and ±100 for the full control effect; nearly all actives have a fitted effect of over 50% in size
PI5P4K alpha inh: qHTS for Inhibitors of phosphatidylinositol 5-phosphate 4-kinase (PI5P4K); 330,000 compounds, 1.2% hits; PI5P4Kalpha enzyme, ADP-Glo luminescence, 60 min; hits give low values; Phosphatidylinositol 5-phosphate 4-kinase type-2 alpha (Homo sapiens), P48426; max response, %; active = max response of -50% or lower; inconclusive = between -30% and -50%; inactive = -30% or higher; also: value at the top dose of about 77 µM; % is scaled to controls: 0 for no effect and ±100 for the full control effect
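Single end-point luminescence (ADP-Glo) quantified ADP from PI5P4Kalpha turnover; ATP 5 microM final, 1 h at RT, 0.1% CHAPS and 0.28 mM EGTA in HEPES pH 7.4.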
PLK1 PBD block: qHTS for Inhibitors of PLK1-PDB (polo-like kinase 1 - polo-box domain): Primary Screen; Serine/threonine-protein kinase PLK1 (Homo sapiens), P53350; Plk1 PBD binding of FITC phosphopeptide, fluorescence polarization; Potency, µM, for the others: max response, negative = inhibition, actives largely listed as inhibitors; 360,000 compounds, 2.8% hits; AID 720504, 2013; also: potency is read from the fitted curve at half-maximal effect; series mostly up to about 57 µM; % is scaled to controls: 0 for no effect and ±100 for the full control effect; nearly all actives have a fitted effect of over 65% in size
Target sequence (P53350 whole entry, looked up, the tested form may be a part): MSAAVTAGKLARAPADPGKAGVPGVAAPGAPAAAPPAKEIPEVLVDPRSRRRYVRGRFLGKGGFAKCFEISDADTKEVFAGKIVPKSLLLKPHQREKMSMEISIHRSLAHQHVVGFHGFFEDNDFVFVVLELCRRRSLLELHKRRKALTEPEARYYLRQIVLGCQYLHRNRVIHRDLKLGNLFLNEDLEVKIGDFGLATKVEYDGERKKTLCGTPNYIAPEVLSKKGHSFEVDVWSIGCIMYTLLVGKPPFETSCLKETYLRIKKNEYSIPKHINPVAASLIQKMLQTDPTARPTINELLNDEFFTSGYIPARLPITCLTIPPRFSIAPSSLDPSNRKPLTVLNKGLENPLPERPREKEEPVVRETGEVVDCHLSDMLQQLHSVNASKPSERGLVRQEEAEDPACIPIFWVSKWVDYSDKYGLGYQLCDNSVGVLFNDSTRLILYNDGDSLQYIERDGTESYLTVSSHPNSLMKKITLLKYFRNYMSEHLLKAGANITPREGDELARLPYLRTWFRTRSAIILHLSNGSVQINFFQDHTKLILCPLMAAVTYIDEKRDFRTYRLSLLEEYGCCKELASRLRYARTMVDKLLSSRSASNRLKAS
An asterisk follows results filed as active; ? = inconclusive; . = no result shown; [ ] = dose if it differs, or a comment. Only some compounds are listed: those with a hit (about 12% of all), similar ones and a draw of the others. Unless noted, calls follow the shape of the dose curve; as a rule, active = well fitted curve in the direction sought with a large enough effect; inconclusive = small, poorly fitted or top-dose-only effect, or another doubt; inactive = no such curve, though single readings can be large; an effect the other way counts as inactive or inconclusive.

SMILES	HP1b binding inh	G9a inh	BAZ2B inh	JMJD2A Tudor	PI5P4K alpha inh	PLK1 PBD block
CCCCC(=O)N/N=C/c1ccc(-c2ccc([N+](=O)[O-])cc2)o1	3%	-9%	-10%	-12%	-5	-15%
Cc1ccc(S(=O)(=O)CCC(=O)OCC(=O)c2cc(C)n(C)c2C)cc1	-10%	6%[12.7 µM]	?	-35%	1	-1%
O=C(Nc1nnc(-c2ccco2)o1)c1ccc(Cl)s1	56%	79µM*	?	0%	2	4%
Cc1nc(SC2CC(=O)N(c3ccccc3)C2=O)n[nH]1 (configuration not stated)	?	.	?	?	?	30µM*
Cc1ccc(NC(=O)C(C)OC(=O)/C=C/c2ccccc2)cc1 (configuration not stated)	20%	24%	-14%	-23%	-3	-4%
O=C1CC(c2ccccc2)Cc2[nH]c(=O)c(C(=O)Nc3ccc(OC(F)(F)F)cc3)cc21 (configuration not stated)	26%	10%[59 µM]	1%	-8%	.	.
CC(C)C(NC(=O)CN1C(=O)c2ccccc2C1=O)c1ccccc1 (configuration not stated)	11%	-7%	1%	-20%	-1	-4%
Cc1ccccc1C1=Nn2c(nnc2-c2ccco2)SC1	30%	28µM*	-24%	-25%	0	-3%
CN(C(=O)COC(=O)c1cc([N+](=O)[O-])ccc1N1CCOCC1)C1CCCCC1	.	.	.	.	-14	-12%
COc1cc(NC(=O)CCc2c(C)nc3c(c(C)nn3-c3ccccc3)c2C)cc(OC)c1OC	40%	8%[59 µM]	-5%	5%	.	.
CCOc1ccc(NC(=O)c2ccc(N3CC4CC(C3)c3cccc(=O)n3C4)c(N)c2)cc1 (configuration not stated)	6%	?	-29%	-11%	0	-14%
COc1ccccc1CCNC(=O)C(=O)c1cn(CC(=O)N2CCOCC2)c2ccccc12	-1%	.	-28%	-25%	-4	24µM*
CC(c1ccccc1)N1C(=O)c2cccnc2C1=O (configuration not stated)	32%	4%	?	-7%	0	5%
COc1ccccc1C(=O)N1CCN(C(=O)Cc2ccccc2)CC1	10%	-5%[59 µM]	0%	-4%	1	-5%
COc1ccc2c(c1)[nH]c1c(=O)n(/N=C/c3ccc(OC)c(CN4CCCCC4)c3)cnc12	31%	1%[12.7 µM]	-5%	-24%	-3	-6%
O=C(Nc1ccc2c(c1)OCO2)c1c[nH]c(=O)n(-c2ccc(F)cc2)c1=O	-32%	56µM*	35µM*	?	-29	-13%
CN(C(=O)CSc1nnc2ccccn12)c1c(N)n(Cc2ccccc2)c(=O)[nH]c1=O	?	35µM*	-1%	-14%	2	-5%
O=C(Cn1c(=O)n(Cc2ccccc2)c(=O)c2oc3ccccc3c21)Nc1ccc(Cl)cc1	29%	-7%[59 µM]	-11%	-1%	.	.
COc1ccc2nc(SCC(=O)NCc3ccc(OC)c(OC)c3)[nH]c2c1	5%	-8%[59 µM]	-3%	89µM*	-11	?
CCOC(=O)c1ccc(NC(=O)COC)cc1	28%	-1%[12.7 µM]	0%	0%	0	-4%
CCCN1C(=O)/C(=C\C=C2\N(CC)c3ccccc3C2(C)C)SC1=S	?	.	3.5µM*	8.9µM*	1	?
COc1ccc2c(c1)C=C([C@@H]1C[C@H]3CN(c4ccccc4)C(=O)[C@]34CCCN14)CO2	-13%	56µM*	-26%	?	5	-14%
CCCCN(C(=O)CSc1nc(CCC)cc(=O)[nH]1)c1c(N)n(Cc2ccccc2)c(=O)[nH]c1=O	11%[57 µM]	.	.	-12%	1	-11%
CC(=O)c1cc(NC(=O)c2cccc(C(F)(F)F)c2)c(=O)oc1/C=C/N(C)C	21%	10%	-5%	-9%	-4	9%
CCc1ccc(N2CC(C(=O)Nc3ccc(C)c(S(=O)(=O)N4CCOCC4)c3)CC2=O)cc1 (configuration not stated)	23%	-70%[59 µM]	2%	-25%	0	-6%
SMILES	HP1b binding inh	G9a inh	BAZ2B inh	JMJD2A Tudor	PI5P4K alpha inh	PLK1 PBD block
O=C(Nc1ccccc1C(=O)O)c1ccc(NC(=O)c2ccc(Br)o2)cc1	17%	?	-12%	-15%	.	-8%
Cc1ccccc1CC(=O)Nc1ccc2c(C)cc(=O)oc2c1	18%	.	-16%	-24%	5	-8%
CC1(C)OC2CC3C4CC(F)C5=CC(=O)C=C[C@@]5(C)[C@@]4(F)C(O)C[C@@]3(C)[C@]2(C(=O)CO)O1 (some centres not stated)	.	-12%[2.33 µM]	.	.	.	.
O=C(Nc1ccccc1Cl)c1cc(C2CCCCN2S(=O)(=O)c2ccc(F)cc2F)on1 (configuration not stated)	.	.	.	.	8	-5%
COc1ccc(C2C=C3CNS(=O)(=O)C3CC2OC(=O)c2ccc(C(F)(F)F)cc2)cc1 (configuration not stated)	24%	.	.	-28%	.	.
Cc1nc2ccccn2c1C(=O)N/N=C/c1cc(C)n(-c2ccc(Br)cc2)c1C	-40%	-23%[59 µM]	45µM*	?	.	-5%
Cc1cc2c(ncn2C)c(NS(=O)(=O)c2cc(Cl)ccc2Cl)c1C	35%	8.9µM*	11%	-10%	-3	-10%
O=C(OCC1OC(n2ncc(=O)[nH]c2=O)C(OC(=O)c2ccccc2)C1OC(=O)c1ccccc1)c1ccccc1 (configuration not stated)	19%	18%[12.7 µM]	50µM*	50µM*	-4	?
COc1ccc(CSc2nnc(-c3ccncc3)n2C)cc1F	12%	?	-2%	-14%	-1	-23%
CCN(CC(=O)Nc1ccc(NC(C)=O)cc1)C(=O)CCCSc1nc2ccccc2[nH]1	9%	50µM*	9%	-10%	3	-1%
CC(C)n1c(O)c(N=NC(=O)CNC(=O)Cc2ccc(Cl)cc2)c2ccccc21	-2%	?	-30%	?	-1	-7%
CCc1ccccc1NC(=O)C1COc2ccccc2C1 (configuration not stated)	26%[57 µM]	-1%[59 µM]	0%	-1%	.	.
CC(C)CCn1c(=S)[nH]c2ncccc2c1=O	41%	12%	5%	?	0	-4%
O=C(CSc1nnnn1-c1ccccc1)NC1CCCc2ccccc21 (configuration not stated)	50%	35µM*	3%	14%	0	0%
COC(=O)c1c(C)[nH]c(C(=O)CC#N)c1C	39%	3%	?	-8%	-9	-7%
COc1ccc(Cl)cc1NC(=O)NN1CCN(C)CC1	36%	50µM*	50µM*	3%	-5	2%
COc1ccc(-n2c(SCC(=O)Nc3ccc(C(=O)O)cc3)nnc2-c2ccccc2)cc1OC	47%	?	56µM*	-18%	?	-12%
CCN(CCCNC(=O)c1ccc(Sc2ccc(F)cc2)c(NC(C)=O)c1)c1ccccc1	-3%	?	?	56µM*	.	.

Source: PubChem
